In all, about 360,000 compounds went through this assay and about 3,100 (0.86%) were called active. This is one part of a sample in which actives are shown more often than they occur. A number with no mark means an inactive call.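 Rule for the calls: active = inhibition or corrected inhibition above about 18%, plus a signal ratio from 0.5 to 1.5 (limit read from the data, passing the limit was not always enough); inactive = the rest.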
molecular target: Neuropilin-1 (Homo sapiens) (UniProt O14786); assay: modulators of CendR peptide binding to NRP-1, primary screen, biochemical, fluorescence polarization, uHTS (AID 602438); settings: FAM-RPARPAR peptide binding to NRP-1, fluorescence polarization; at 25 µM; active compounds read high
Sequence (O14786 whole entry, looked up): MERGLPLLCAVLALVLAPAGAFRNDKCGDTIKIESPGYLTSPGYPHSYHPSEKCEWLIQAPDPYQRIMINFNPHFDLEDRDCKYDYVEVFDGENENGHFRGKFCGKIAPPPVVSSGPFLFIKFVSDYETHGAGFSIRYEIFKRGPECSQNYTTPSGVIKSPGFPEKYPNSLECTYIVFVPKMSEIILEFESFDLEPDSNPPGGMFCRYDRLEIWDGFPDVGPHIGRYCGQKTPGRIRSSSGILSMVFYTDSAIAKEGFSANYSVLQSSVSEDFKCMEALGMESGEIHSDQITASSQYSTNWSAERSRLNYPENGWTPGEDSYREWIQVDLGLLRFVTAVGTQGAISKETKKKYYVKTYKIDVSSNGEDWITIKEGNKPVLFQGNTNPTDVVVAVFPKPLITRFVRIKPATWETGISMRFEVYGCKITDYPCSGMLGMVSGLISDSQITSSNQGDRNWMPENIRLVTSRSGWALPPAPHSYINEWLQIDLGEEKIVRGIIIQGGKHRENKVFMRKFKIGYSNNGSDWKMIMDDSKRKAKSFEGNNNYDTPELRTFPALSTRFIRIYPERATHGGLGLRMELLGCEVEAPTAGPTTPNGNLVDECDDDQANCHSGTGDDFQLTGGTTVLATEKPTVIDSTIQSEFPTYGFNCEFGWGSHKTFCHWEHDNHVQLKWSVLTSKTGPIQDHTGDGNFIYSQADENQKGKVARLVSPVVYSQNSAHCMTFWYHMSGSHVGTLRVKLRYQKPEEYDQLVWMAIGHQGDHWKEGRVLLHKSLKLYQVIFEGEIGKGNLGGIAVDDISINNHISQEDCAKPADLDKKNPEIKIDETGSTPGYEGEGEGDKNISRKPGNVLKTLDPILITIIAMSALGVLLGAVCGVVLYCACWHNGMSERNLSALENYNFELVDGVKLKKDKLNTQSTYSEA

SMILES	inhibition
CNS(=O)(=O)c1cnccc1N1CCN(c2cccc(C)c2)CC1	-5.1%
COc1ccc(NC(=O)c2ccccc2CC[N+](=O)[O-])cc1	5.3%
CC1(C)CC(=O)CC2(C1)NCC(c1ccccc1Cl)c1c2[nH]c2ccccc12 (stereo unspecified)	-3.3%
O=C(C[C@H]1CC[C@H]2[C@@H](COC[C@H](O)CN2C(=O)c2ccccn2)O1)N1CCN(c2ccccc2)CC1	2.2%
CCc1nc(SCC(=O)Nc2ccccc2OC)n[nH]1	4.2%
C=C(C)CSc1nc(N)c2c3c(sc2n1)CCC3	-0.3%
CC1(C(=O)Nc2ccc3c(c2)OCCO3)CSCC(=O)N1CCOc1ccccc1 (stereo unspecified)	-11.3%
Cc1cc(Cl)c2oc(C(=O)NC(C)c3ccncn3)c(C)c2c1 (stereo unspecified)	1.3%
CCCCn1nnnc1C(c1ccccc1)N1CCN(c2ccccc2OC)CC1 (stereo unspecified)	-6.7%
COc1ccc(C)cc1Nc1n[n+](-c2ccccc2)c(-c2cccc(Cl)c2Cl)s1	9.5%
CCN(CC)C(=O)CSC(Nc1cccc(F)c1)=C(C#N)C#N	-180%
O=C(CCN1CCCO1)N1CCCC(N2CCN(c3cccc(C(F)(F)F)c3)CC2)C1 (stereo unspecified)	10.2%
Cc1cc(Cl)c2oc(C(=O)N(C)C(C)c3ccccn3)c(C)c2c1 (stereo unspecified)	9.3%
Cc1ccc(S(=O)(=O)N(CC(=O)Nc2cccnc2)c2ccc(Br)cc2)cc1	0.4%
O=C(NCc1ccco1)c1ccc(NS(=O)(=O)c2cccc([N+](=O)[O-])c2)cc1	6.8%
Cc1ccc(-c2ccc(C3=CC(=O)CC(C)(C)C3=O)cc2)cc1	4.5%
CN(C)c1ccc(Nc2c3c4c(cccc4n(C)c2=O)C(=O)c2ccccc2-3)cc1	28.9% (active)
CCOc1ccc(-n2c(SC(C)C(=O)OC)nc3c(c2=O)SCC3)cc1 (stereo unspecified)	-5.4%
CCOCc1nnc(NC(=O)CSc2ccc(C)cc2)s1	-1%
Cn1c(NN)nc2sc3c(c2c1=O)CCC3	17.4% (active)
O=C1/C(=C/c2cccs2)CCC1C1CCCC1 (stereo unspecified)	2.8%
Cc1ccc(S(=O)(=O)NC2(C(F)(F)F)NC(=O)N(CCc3ccccc3)C2=O)cc1 (stereo unspecified)	11.7%
COc1ccc(Cl)cc1-c1cc(C(=O)Nc2cc(OC)c(OC)c(OC)c2)[nH]n1	5.6%

SMILES	inhibition
O=C(NCc1ccc2c(c1)OCO2)C1CCCN(S(=O)(=O)c2cccs2)C1 (stereo unspecified)	-10.1%
O=C(Nc1ccccc1C(=O)NCC1CCCO1)c1ccccc1F (stereo unspecified)	20.7%
CN(C)C(CNC(=O)c1cc(Br)c(Br)s1)c1ccco1 (stereo unspecified)	-4.5%
Cc1ccc(S(=O)(=O)N(CC(O)CN2CCCCC2)c2cccc([N+](=O)[O-])c2)cc1 (stereo unspecified)	-0.8%
CCOC(=O)C1(C)CCCN(C(=O)c2cccc(Cl)c2)C1 (stereo unspecified)	20% (active)
COCC1CCCN(C(=O)c2ccc3oc(C(C)C)nc3c2)C1 (stereo unspecified)	-5.1%
Cc1cc(/C=N/NC(N)=O)c(C)n1C1CCCCC1	-11.5%
Cc1ccc(CN(CC(=O)NC2CCCCC2)C(=O)c2csnn2)cc1	24.5% (active)
CCOC(=O)C1=CC[C@@H](c2ccccc2)N(S(=O)(=O)c2ccc(C)cc2)[C@H]1c1ccc(CC)cc1	11.1%
CCOC(=O)C1(C)CCCN(C(=O)c2ccc(N(C)C)cc2)C1 (stereo unspecified)	-8.3%
CSCCC(NS(=O)(=O)c1ccc(C)cc1)C(=O)N(C)CC(=O)Nc1ccccc1Br (stereo unspecified)	3.9%
CCN1C(=O)N[C@@H](c2ccccc2)[C@H](C(C)=O)[C@H]1C	7.8%
COCCNC(=O)c1ccc2c(c1)ncn2-c1ccc(C)c(Cl)c1	37.8% (active)
Cc1cc(S(=O)(=O)c2cc3ccc(O)c(C)c3oc2=O)ccc1F	6%
O=C(c1c(F)cccc1Cl)N1CCN(S(=O)(=O)c2ccc3c(c2)OCCCO3)CC1	2.8%
O=C(NCc1ccccc1Cl)C1CCN(c2ncnc3c2nc2n3CCCCC2)CC1	13.7%
CC(C)c1ccc(S(=O)(=O)N2CCN(C(=O)c3ccc(N4CCCC4)c([N+](=O)[O-])c3)CC2)cc1	6.8%
O=C(CSc1ccc(-c2ccc(-n3cccn3)cc2)nn1)Nc1ccc([N+](=O)[O-])cc1	15.2%
CCN(CC(=O)N1CCCC1)S(=O)(=O)c1ccc(F)cc1	9.2%
Cc1ccc(-c2noc(C3CCCN(C(=O)c4cccc(Cl)c4)C3)n2)o1 (stereo unspecified)	3.6%
O=C(NCC(O)c1ccc([N+](=O)[O-])cc1)C1CCCCC1 (stereo unspecified)	11.3%
O=C(NCC1CCCO1)c1ccccc1-c1nc(-c2ccccc2Cl)no1 (stereo unspecified)	8%
O=C(CP(=O)(c1ccccc1)c1ccccc1)N1CCOCC1	12.2%

SMILES	inhibition
Cc1cc(C)c(S(=O)(=O)N2CCCC2CNC(=O)c2ccc3c(c2)OCO3)c(C)c1 (stereo unspecified)	-6.7%
CC(OC(=O)c1ccc([N+](=O)[O-])cc1)C(=O)NCC1CCCCC1 (stereo unspecified)	23.5% (active)
CCOC(=O)C1CCN(C(=O)CN2C(=O)NC(C)(c3ccc4cc(OC)ccc4c3)C2=O)CC1 (stereo unspecified)	-3.2%
O=C(C1CCCN1S(=O)(=O)c1ccc(Br)cc1)N1CCOCC1 (stereo unspecified)	6.9%
C=C(C)C1CC=C(C)/C(=N\NC(=O)CNc2ccccc2OC)C1 (stereo unspecified)	20.9% (active)
O=C(c1cccc(F)c1)N1CCN(c2ccc([N+](=O)[O-])c(N3CCCCC3)c2)CC1	44.3% (active)
O=C(/C=C/c1cccs1)NCc1cccnc1	-0.9%
O=c1ccc(S(=O)(=O)N2CCCC2)cn1Cc1nc(-c2ccccc2)no1	3.3%
Cc1cccc(C)c1NC(=O)COC(=O)c1ccccc1O	6.8%
COc1cc(/C=N\NC(=O)CNC(=O)c2cccc([N+](=O)[O-])c2)ccc1O	21.9% (active)
CC1=NN(C(=O)c2ccccc2Br)C(O)(c2cccnc2)C1 (stereo unspecified)	-1.7%
CC(C)Sc1nc(N)nc2c1ncn2C1OC(CO)C(O)C1O (stereo unspecified)	-1.6%
COc1ccc(S(=O)(=O)N2CCCC(C(=O)Nc3ccc(NC(=O)c4ccccn4)cc3)C2)cc1 (stereo unspecified)	0.1%
CCOC(=O)C(C)n1cnc2scc(-c3ccc(C)c(C)c3)c2c1=O (stereo unspecified)	9.9%
COCn1c(C(O)c2ccccc2)cc2ccccc21 (stereo unspecified)	8.1%
Cc1c(CCO)c(=O)n(-c2ccccc2)n1S(=O)(=O)c1ccc(F)cc1	-66%
COc1ccc(C(=O)NCc2ccc(Cl)cc2)cc1S(=O)(=O)N1CCCC1	4.6%
CCCNC(=O)COc1coc(CN2CCN(Cc3ccccc3)CC2)cc1=O	22.7% (active)
Cc1noc(C)c1CSCC(=O)Nc1ccc(Br)cc1Cl	12.2%
CCCN(CCC)S(=O)(=O)c1ccc(C(=O)NNC(=O)c2cc(OC)c(OC)c(OC)c2)cc1	-2.3%
C/C=N/NC(=O)CCCC(=O)N/N=C/C	15%
COc1cccc(-c2cc3nc(NCc4ccccc4OC)n(C)c(=O)c3s2)c1	9.9%
Cc1ccc(S(=O)(=O)NC(C)C(=O)NCc2ccc(Cl)cc2)cc1 (stereo unspecified)	-8.1%

SMILES	inhibition
CC(C)Oc1ccc(C(CC(=O)N2CCOCC2)C(C)C)cc1 (stereo unspecified)	9%
Cc1cc(/C=N/NC(=O)CC2(C)OCCO2)c(C)n1-c1ccc(Cl)c(Cl)c1	-7.8%
CC(C)Cn1cnc2c(SCc3ccc(Cl)cc3)nc(N)nc21	20.8% (active)
COc1nc(-c2ccc(Cl)cc2)ccc1-c1noc(-c2cccs2)n1	49.1% (active)
Cc1nnc(SC(C)C(=O)Nc2ccc(S(=O)(=O)NC3CCCCC3)cc2)s1 (stereo unspecified)	25.4% (active)
Cc1ccc(N(C(=O)c2ccc(CN3CCOCC3)o2)C(C(=O)NCCC(C)C)c2cccs2)c(C)c1 (stereo unspecified)	26.1% (active)
CCCn1c2ccccc2c2cnn(CC(=O)NCCCN3CCCCC3CC)c(=O)c21 (stereo unspecified)	29.4% (active)
CCOC(=O)CCC(NC(=O)c1ccc(CNc2nc3cc(C(F)(F)F)ccc3nc2C(=O)OCC)cc1)C(=O)OCC (stereo unspecified)	-1.5%
O=C(NCCN1CCOC1=O)C1CCC(=O)N(CCc2ccc(Cl)cc2)C1 (stereo unspecified)	-0.8%
CC(=O)N/C(=C\c1ccccc1)C(=O)OC(C)C(=O)N(C)c1ccccc1 (stereo unspecified)	6.8%
COc1ccc(CNC(=O)[C@@H]2CC=C[C@@H]3CCN(C4CC4)C(=O)[C@@H]32)cc1	25.5% (active)
N#Cc1cccc(CN2CCC(=O)N(CCO)CC2)c1	21.1% (active)
CCOC(=O)N1CCN(CC(=O)n2c(C)c(C)c3ccccc32)CC1	4.2%
Cc1ccc(C)c(OCCC(=O)OCC(=O)NC(=O)NCc2ccccc2)c1	-19%
Cc1n[nH]c(=O)c2c(NC(=O)COC(=O)c3ncc(Cl)c(Cl)c3Cl)oc(C)c12	4.1%
O=C(O)c1ccc(COc2c(F)c(F)cc(F)c2F)o1	45.5% (active)
O=C(C/C(=N\NC(=O)c1ccccc1Br)C(F)(F)F)c1cccs1	0%
C[C@@H]1ON(C)[C@H]2C[C@H]3c4cc(N5CCN(C)CC5)ccc4CCN3C(=O)[C@@H]12	4.7%
O=[N+]([O-])/C=C/c1ccc2c(ccn2Cc2ccccc2)c1	-5.7%
Cc1ccc(S(=O)(=O)N2CCC(=O)N([C@H](COCc3ccccc3)Cc3ccccc3)CC2)cc1	-15.7%
CC(NC(=O)COC(=O)Cn1cc(C(F)(F)F)ccc1=O)c1ccccc1 (stereo unspecified)	-13.9%
O=C1N[C@H](Cc2c[nH]c3ccccc23)COC(=O)[C@H](Cc2ccc(F)cc2)C/C=C\C[C@H]1CC(=O)N(CCO)Cc1ccccc1	22.7% (active)

Source: PubChem BioAssay AID602438 (Sanford-Burnham Center for Chemical Genomics, 2012)
